The values that follow come from PubChem BioAssay AID463173 (ICCB-Longwood Screening Facility, Harvard Medical School, 2010).

Hit rate of the full screen: of about 52,000 compounds, about 4,300 (8.3%) were called active. The sample holds actives, similar compounds and a random draw of the others, so the mix is not that of the screen. Cut-off read from the data, not from the text of the source: active = survival mostly below about 52% (no sharp cut-off); inactive = mostly above about 56%.

This assay deals with DeltatarO mutant. In words: growth inhibition of S. aureus wild type versus tarO mutant, primary screen, teichoic acid synthesis inhibitors, RN4220, OD600 (AID 463173). Particulars: OD600, 18 h, active compounds read low, screened at 18.75 µg/mL (by protocol).
`CCn1c(CNC(=O)C23CC4CC(CC(C4)C2)C3)nnc1SCC(=O)Nc1ccccc1`: the survival is 66% (inactive).
For `COc1ccc(C)cc1Nc1c2c(nc3ccccc13)CCC2` the value was 85% (inactive); for `O=C(NCCc1ccc(F)cc1)C(=O)NCC(c1ccco1)S(=O)(=O)c1cccs1` (centres undefined), 66% (inactive).
For `Cc1nc2nc(SCC(=O)NC3CCC(C)CC3)nn2c(C)c1Cc1ccccc1` (centres undefined) the value was 92% (inactive); for `CC(=O)N1CCc2cc(Br)cc(S(=O)(=O)CCC(=O)N3CCN(c4ccccc4Cl)CC3)c21`, 61% (inactive).
The result for `CCOCCCNC(=O)c1c(NC(=O)c2nc(SC)ncc2Cl)sc2c1CCCC2` reads 64% (inactive).
Consider `COc1cccc(OCc2nc3ccccc3n2CCOc2cccc(C)c2)c1`, for which the survival is 44% (active).
The result for `Fc1ccc(-c2cn3ccccc3n2)cc1` reads 74% (inactive); that for `COC(=O)c1ccc(C(=O)OC)c(NC(=O)c2cnn3c(C(F)F)cc(-c4ccc(C)cc4)nc23)c1`, 60% (inactive).
The result for `COc1cc(C2C(C(=O)c3ccco3)=C(O)C(=O)N2CCc2ccccc2)ccc1O` (centres undefined) reads 86% (inactive).
The result for `CCc1ccccc1N(C)C(=O)c1cc2c(=O)oc3ccccc3c2s1` reads 42% (inactive).
For `Cc1c(C(=O)NCc2ccc(Cl)cc2)oc2ccc3c(c12)C(=O)CC(C)(C)O3`, the survival is 53% (active).
For `O=C(CCn1c(=O)c2cccn2c2ccc(F)cc21)NCCc1ccccc1` the value was 42% (active); for `CCC(C(=O)N(C)Cc1ccccc1)n1nc(C)c2sc3ccccc3c2c1=O` (centres undefined), 66% (inactive).
The result for `CC(C)C(=O)Nc1nc2c(s1)CC(C(C)(C)C)CC2` (centres undefined) reads 92% (inactive); that for `COc1ccc(Cl)cc1Nc1sc(C(=O)c2ccccc2)c(N)c1C(=O)Nc1ccccc1`, 103% (inactive); that for `CC(C)(C)OC(=O)N1CCC(c2c(C(=O)NCc3ccccn3)cnn2-c2ccccc2Cl)CC1`, -4% (active).
Take `COC(=O)c1ccc(Cn2nc(-c3ccc(C)cc3)ccc2=O)cc1`: the survival was 133% (inactive).
The result for `Cc1ccc(C)c(NC(=O)CN(C)S(=O)(=O)c2cccc3cccnc23)c1` reads 85% (inactive); that for `Cc1ccc(CN2CCC(CNc3ncnc4onc(-c5ccc(F)cc5)c34)CC2)cc1`, -2% (active).
For `COc1ccc(NC(=O)N(C(C)C)C2CCN(C(C)=O)CC2)c(OC)c1` the value was -2% (active).
The result for `O=C(Nc1cccc(Cl)c1)C(Cc1ccccc1)n1cccc1` (centres undefined) reads 11% (active); that for `O=C(Nc1ccc(C(F)(F)F)cc1)C1(c2cccs2)CCOCC1`, 87% (inactive).
With `Cc1ccc(CNC(=O)CCCN2C(=O)COc3ccc(C)cc32)cc1`, the survival is 85% (inactive).
For `O=C(Cn1ccn(-c2cccc(Cl)c2)c(=O)c1=O)c1ccc(F)cc1` the value was 59% (inactive).
The result for `CCOc1cccc(OCCCn2c(-c3ccc(Br)cc3)nc3ccccc3c2=O)c1` reads 64% (inactive); that for `Cc1cc2[nH]c(=O)c(=O)[nH]c2cc1S(=O)(=O)N1CCN(c2cccc(C(F)(F)F)c2)CC1`, 78% (inactive).
The result for `COc1ccc(CNC(=O)C2CCN(C(=O)c3ccc(-n4ccc5ccccc54)s3)CC2)cc1` reads 90% (inactive).
Turning to `CC(=O)Nc1ccc(NC2OC(=O)c3ccccc32)cc1` (centres undefined), the survival is 50% (inactive).
As to `Cc1ccc(N2CC(NC(=O)Cc3cccs3)CC2=O)cc1C` (centres undefined), the survival is 25% (active).
For `CCOC(=O)c1cccc(NC(=O)Nc2ccc3c(c2)N(C)C(=O)c2ccccc2S3)c1` the value was 92% (inactive).
The result for `CCc1ccccc1NC(=O)Cn1c(SCc2ccc(F)cc2)nc2ccncc21` reads 36% (active); that for `O=C(CSc1nnc(-c2cccs2)o1)Oc1ccccc1Cl`, 81% (inactive); that for `CCc1c(C)[nH][n+]2cnn(Cc3ccc(Cl)cc3)c2c1=O`, 89% (inactive).
The result for `Cc1ccccc1Nc1c(-c2ccc(Cl)s2)nc2c(C)cccn12` reads 69% (inactive); that for `COc1ccc2c(c1)Cc1sc(NC(=O)c3ccccc3Br)nc1-2`, 63% (inactive); that for `O=C(c1ccc(-n2cnnn2)cc1)N(C1CCCCC1)C1CCCCC1`, 93% (inactive).
Turning to `CCOc1ccc(NC(=O)c2oc3ccccc3c2NC(=O)c2c(F)cccc2F)cc1`, the survival was 91% (inactive).
The result for `CCOC(=O)c1cnc2c(C)c(Cl)ccc2c1Nc1ccc(N2CCOCC2)cc1` reads 43% (inactive).
Take `CCCc1oc2ccc(NS(=O)(=O)c3ccc(OCC)cc3)cc2c1C(=O)OCC`: the survival was 65% (inactive).
Take `O=C(c1ccc(CS(=O)c2ccccc2Cl)o1)N1CCN(c2ccccc2F)CC1` (centres undefined): the survival is 84% (inactive).
For `COc1ccc(C(=O)CC2(O)C(=O)N(Cc3ccccc3)c3ccc(Br)cc32)cc1` (centres undefined), the survival was 50% (inactive).
As for `COc1ccccc1CNC(=O)C1CCN(S(=O)(=O)c2c(C)noc2/C=C/c2cccs2)CC1`, the survival is 59% (inactive).
The result for `Cn1nnc2c(NCc3c(F)cccc3F)ncnc21` reads 80% (inactive); that for `CCc1ccc(NC(=O)c2cnn(-c3ccccc3)c2-n2cccc2)cc1`, 31% (active); that for `CC1CCC2(CC1)Nc1ccccc1S2` (centres undefined), 105% (inactive).
For `Cc1cc(=O)n2c(C(=O)Nc3ccc(C)c(C)c3)c(C(=O)Nc3ccccc3)sc2n1` the value was 52% (inactive); for `COc1cccc(CNC(=O)C2CCN(c3nc4ccc(Cl)cc4[nH]3)CC2)c1`, 101% (inactive); for `CCc1nnc(SC(CC)C(=O)Nc2cc(C)ccc2C)c2cc3occc3n12` (centres undefined), 79% (inactive).
For `Cc1cc(C)cc(NC(=O)C(=O)NCC(c2cccnc2)N2CCOCC2)c1` (centres undefined) the value was 107% (inactive).
Take `CCOC(=O)c1c(Oc2ccc(C(=O)OC)cc2)nnc(-c2ccccc2)c1-c1ccccc1`: the survival was 74% (inactive).
For `CCOc1ccc(S(=O)(=O)N(CC(=O)Nc2cccnc2)c2ccccc2)cc1` the value was 114% (inactive).
Consider `Cc1ccc(C)c(CN2C(=O)c3ccccc3S(=O)(=O)c3ccc(C(=O)NCCc4ccc(Cl)cc4)cc32)c1`, for which the survival was 111% (inactive).
For `CCCCOc1ccccc1C(=O)N(Cc1ccc(C)o1)C1CCS(=O)(=O)C1` (centres undefined) the value was 71% (inactive); for `CCOC(=O)C(CC)Sc1nnc2[nH]c(=O)cc(C)n12` (centres undefined), 52% (active).
For `CCOc1ccc(NC(=O)Cn2c(=O)oc3cc(S(=O)(=O)N4CCCCCC4)ccc32)cc1` the value was 75% (inactive).
The result for `CCc1ccc(CNC(=O)c2cc3cc(S(=O)(=O)N4CCCCC4)ccc3n2C)cc1` reads 60% (inactive); that for `Cc1ccccc1OCc1ccc(-c2nc(C#N)c(N3CCC(C(N)=O)CC3)o2)o1`, 38% (active).
Regarding `COC(=O)c1cc(S(=O)(=O)NCC2CCN(Cc3ccc(F)cc3)CC2)cn1C`, the survival is 109% (inactive).
Regarding `Cc1cc(=O)n(Cc2ccc(Cl)cc2)c2c1c(C)nn2-c1ccccc1`, the survival is 126% (inactive).
For `COc1ccc(-c2nc(SCC(=O)NCCc3ccc(OC)c(OC)c3)n[nH]2)cc1` the value was 88% (inactive).
The result for `N#Cc1cccc(NC(=O)C2CCN(c3ncccn3)CC2)c1` reads 66% (inactive); that for `COc1cc(OC)c(N(C)C(=O)Cn2ncc3c([nH]c4ccccc43)c2=O)cc1Cl`, 91% (inactive); that for `Cc1ccc(C(=O)CSc2nc(C)cc(C)c2C(=O)Nc2cccc(C)c2)cc1`, 43% (inactive).
For `CCCSc1ncc(Cl)c(C(=O)Nc2sc3c(c2C(=O)NCC)CCCC3)n1` the value was 45% (active).
Take `Nc1nc2nc(-c3ccccc3)cc(=O)n2[nH]1`: the survival is 84% (inactive).
For `COc1cccc(CSc2nc3n(n2)C(CC(C)C)C(C(=O)Nc2ccccc2C)=C(C)N3)c1` (centres undefined) the value was 87% (inactive); for `COc1ccccc1NC(=O)Cn1c(=O)n(CCc2ccccc2)c(=O)c2sc3ccccc3c21`, 74% (inactive); for `CCOC(=O)c1cccc(NC(=O)N2CC=C(c3c[nH]c4ccccc34)CC2)c1`, 83% (inactive).
For `CCOc1ccccc1NC(=O)c1c(NC(=O)c2cccc(C)c2)sc2c1CCC2` the value was 74% (inactive).
For the compound `COc1ccc(C(C(=O)NCc2ccccc2)N(C(=O)Cn2nnc3ccccc32)c2cccc(OC)c2)cc1` (centres undefined), the survival is 50% (inactive).
Turning to `COc1ccc(NS(=O)(=O)c2ccc3[nH]c4c(c3c2)CCCCC4)cc1`, the survival was 117% (inactive).
The result for `CCOc1ccc(Nc2nc3ccccc3c3nnc(CC)n23)cc1` reads 62% (inactive); that for `CSc1nc2c(sc3ccccc32)c(=O)n1Cc1ccc(C)cc1`, 96% (inactive); that for `CCOc1ccc(Nc2nc(C)c(NC(=O)c3cccc(OC)c3)c(Nc3ccc(OCC)cc3)n2)cc1`, 112% (inactive).
For `Cc1ccccc1CN1CCc2nc(N3CCN(c4ncccn4)CC3)ncc2C1`, the survival was 88% (inactive).
For `Cc1c(C(=O)NCc2cccc(F)c2)oc2c1-c1[nH]ncc1CC2` the value was 71% (inactive); for `CCOc1ccc(C(=O)Nc2cccc(-c3nc4cccnc4s3)c2C)cc1OCC`, 90% (inactive); for `COc1ccccc1N1CCN(S(=O)(=O)c2ccc(-c3ccno3)cc2OC)CC1`, 86% (inactive).
For `CCOc1cc(-c2ccc(OC(=O)c3ccccc3)c(OC)c2)cc(=O)c2c(C)oc(C)c12` the value was 89% (inactive); for `CCCCCn1c(=O)[nH]c2cc(C(=O)N3CCN(c4cccc(C(F)(F)F)c4)CC3)ccc2c1=O`, 66% (inactive); for `CCS(=O)(=O)N1CCCc2cc(C(=O)Nc3cc([N+](=O)[O-])ccc3C)ccc21`, 42% (active).
The result for `COc1ccc(N2CCN(C(=O)c3ccc4c(c3)N(Cc3cc(C)ccc3C)C(=O)c3ccccc3S4=O)CC2)cc1` (centres undefined) reads 85% (inactive); that for `COc1ccc(Br)cc1CNC(=O)C(C)n1nc(C)n2c(cc3occc32)c1=O` (centres undefined), 46% (active).
On to `Cc1ccc(NC(=O)C(=O)c2cc(C)n(-c3ccc(F)cc3)c2C)cc1C`, for which the survival is 89% (inactive).
In the case of `Cc1cccc(-c2nc(SCc3ccc(Br)cc3)n3[nH]c(=O)cc3n2)c1`, the survival is 92% (inactive).
The result for `COc1ccccc1-c1nnc(C2CCN(C(=O)c3cccc(Cl)c3)CC2)o1` reads 88% (inactive); that for `CCOc1ccc2oc(=O)cc(CN3CCN(C(=O)c4cccc(F)c4)CC3)c2c1`, 31% (active); that for `Cc1ccc(N)cc1N(C)C`, 78% (inactive).
The result for `Cc1ccc2oc(-c3ccc(C)c(NC(=O)C(C)(C)Oc4ccc(Cl)cc4)c3)nc2c1` reads 13% (active); that for `Cc1cc(Nc2ccc(Cl)cc2C)nc(-n2nc(C)cc2C)n1`, 74% (inactive); that for `COc1cccc(C(=O)N2CCCCC2CCN2CCCCC2)c1` (centres undefined), 83% (inactive).
The result for `COc1cccc(Cn2c(SCC(=O)N(C)c3ccccc3)nc3ccccc32)c1` reads -4% (active).
Take `CCC(=O)N1c2ccccc2CC1C(=O)N1CCN(c2cccc(Cl)c2)CC1` (centres undefined): the survival was 77% (inactive).
